Sampled rows, rich in hits. Any-hit rate of the full collection: about 21%.
Pf growth 48h – Primary qHTS for delayed death inhibitors of the malarial parasite plastid, 48 hour incubation. AID 504832, 2011. P. falciparum luciferase growth in erythrocytes, 48 h. Potency, µM (doses to about 28.7 µM), for inactives: top-dose activity change, negative = inhibition, hits mostly inhibitors. 5.9% of 310,000 active; further: potency means the concentration at half of the fitted maximal effect; on the % scale 0 is the no-effect control and ±100 the full control effect
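Compounds are pin-transferred into medium, infected erythrocytes (2% hematocrit, 0.1% parasitemia final) are added, and plates sit one parasite generation at 37 C in 5% CO2. Detection reagent is then added and luminescence measured.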
HCMV inh – qHTS Assay for inhibitors of the human cytomegalovirus (HCMV). HFF cells, HCMV-luciferase reporter, 72 h; hits give low values. activity change, negative = inhibition, % at 57.5 µM. 4.5% of 410,000 active; in the data active means activity change below about -60%; inconclusive means no clear call, values can overlap the other calls; inactive means above about -39%; further: on the % scale 0 is the no-effect control and ±100 the full control effect
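Two compound doses tested in HFFs infected with HCMV-luciferase, MOI 1 PFU/cell, 72 h at 37C. Lysate luminescence read with OneGlo; data normalized against buffer-only and 10uM Salinomycin inhibitor controls.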
Pf growth 96h – Primary qHTS for delayed death inhibitors of the malarial parasite plastid, 96 hour incubation; P. falciparum luciferase reporter growth, 96 h; Potency, µM (doses to about 28.7 µM), for the others: top-dose activity change, negative = inhibition, most hits filed as inhibitors; 6.9% of 320,000 active; further: potency means the concentration at half of the fitted maximal effect; on the % scale 0 is the no-effect control and ±100 the full control effect
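Erythrocytes infected with luciferase-expressing P. falciparum were dispensed at 2% hematocrit and 0.05% parasitemia (final), then incubated with compounds 96 hours at 37 C in 5% CO2. Luminescence after detection reagent addition reported growth.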
CHX counter – Cycloheximide Counterscreen for Small Molecule Inhibitors of Shiga Toxin; AID 2314, 2010; 12% of 300,000 active; max response, %; cell reporter, cycloheximide protein synthesis inhibition counterscreen; in the data active means max response mostly above about 13%, no sharp cut-off; inactive means mostly below about 14%; further: read at 38.3 µM for the half of the compounds with a filed dose; 0% is about no effect
HCV inh – qHTS Assay for Inhibitors of Hepatitis C Virus (HCV); Potency, µM (doses to about 41.8 µM), for inactives: top-dose activity change, negative = inhibition, hits mostly inhibitors; 3.4% of 340,000 active; Huh7.5.1 HCVcc-Cre infection, luciferase reporter, 44 h; further: potency means the concentration at half of the fitted maximal effect; on the % scale 0 is the no-effect control and ±100 the full control effect
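Antiviral activity was scored by luciferase reporter output from cells infected with HCVcc-Cre (~0.5 moi) in presence of compound, 44 h infection period, cells seeded 1,000/well 4 h prior.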
Shiga toxin inh – A qHTS for Small Molecule Inhibitors of Shiga Toxin; AID 2315, 2010; Vero cells, Shiga toxin protein synthesis inhibition reporter; inhibition, % at 38.7 µM; 9.2% of 290,000 active; in the data active means inhibition mostly above about 28%, no sharp cut-off; inactive means mostly below about 43%; further: 0% is about no effect
The depositor's hits bear a star; [ ] = dose if it differs, or a comment. Unless noted, the call rests on the fitted dose curve; in most records, active means well fitted inhibition curve with a large enough effect; inconclusive means small, poorly fitted or top-dose-only effect, or another doubt; inactive means no such curve, though single readings can be large or run the other way.

Results for O=C(CSc1ccc(-c2ccncc2)nn1)c1ccc(Cl)cc1 ?
Pf growth 48h: -18.8%; HCMV inh: -13.3; Pf growth 96h: 14.0%; CHX counter: -1.4; HCV inh: 2.9%; Shiga toxin inh: -10.2

What do the screens show for `Cc1ccc(NC(=O)c2nnn(-c3cc(C)cc(C)c3)c2N)cc1`?
Pf growth 48h: 33.1%; HCMV inh: 45.9; Pf growth 96h: 34.8%; CHX counter: 37.8*; HCV inh: inconclusive; Shiga toxin inh: 130.2*

Results for Cc1ccc(C(=O)NC(=S)NNS(=O)(=O)c2ccccc2)cc1 ?
Pf growth 48h: -11.3%; HCMV inh: inconclusive; Pf growth 96h: inconclusive; CHX counter: -1.6; HCV inh: 1.3%; Shiga toxin inh: -3.1

How did COc1cc(NC(=O)C(=O)Nc2ccc3nc4n(c(=O)c3c2)CCCCC4)cc(OC)c1OC do in these assays?
Pf growth 48h: 7.2%; HCMV inh: -23.0; Pf growth 96h: -0.4%; CHX counter: 2.4; HCV inh: -13.3%; Shiga toxin inh: -9.7

What do the screens show for `Cn1c(=O)c(C(=O)COC(=O)c2cc(-c3ccco3)nc3ccccc23)c(N)n(Cc2ccccc2)c1=O`?
Pf growth 48h: 5.22µM*; Pf growth 96h: 6.57µM*; CHX counter: -0.6; HCV inh: -4.4%[8.37 µM]; Shiga toxin inh: 28.6

What do the screens show for `CC1(C)N=C(N)N=C(N)N1c1ccc(Oc2ccc(Cl)cc2)c(Cl)c1`?
Pf growth 48h: 0.208µM*; HCMV inh: -99.5*; Pf growth 96h: -0.2%; CHX counter: -5.4; HCV inh: inconclusive; Shiga toxin inh: -14.5

Results for NC(=O)c1ncn2c(=O)n(CCCl)nnc12 ?
HCMV inh: -31.2

Results for Cc1ccc(-c2cc3ncc4c(n3n2)-c2ccccc2OC4)cc1 ?
HCMV inh: 111.8

How did CCCSc1nnc2c(n1)OC(c1ccc(Br)s1)Nc1ccccc1-2 (stereo unspecified) do in these assays?
HCMV inh: 53.2

What do the screens show for `CCCCOC(=O)c1ccccc1N`?
HCMV inh: 3.0; HCV inh: 14.5%

How did Nc1nn(-c2cccc(F)n2)cc1-c1ccc(Cl)cc1 do in these assays?
Pf growth 48h: inactive; HCMV inh: -2.9; Pf growth 96h: inactive; CHX counter: 23.1*; HCV inh: -16.0%; Shiga toxin inh: 76.8*

What do the screens show for `O=C(NC1=NCCS1)c1cc(-c2ccc(F)cc2)nc2ccccc12`?
Pf growth 48h: 47.5%; HCMV inh: -22.7; Pf growth 96h: 30.0%; CHX counter: 17.1*; HCV inh: inconclusive; Shiga toxin inh: 10.0

Results for Fc1ccc(/C=N/Nc2nnnn2-c2ccccc2)cc1 ?
Pf growth 48h: 4.7%; HCMV inh: -24.0; Pf growth 96h: 8.28µM*; CHX counter: -1.8; HCV inh: 2.3%; Shiga toxin inh: -5.6

Results for CCN(CC)CCCNc1ccc2ncn3c4ccc(O)cc4c(=O)c1c23 ?
HCMV inh: -89.8*; HCV inh: inconclusive

How did COc1ccc(C(O)C(CN2CCOCC2)c2ccccc2)cc1 (stereo unspecified) do in these assays?
Pf growth 48h: inconclusive; HCMV inh: 5.6; Pf growth 96h: 9.28µM*; CHX counter: 5.6; HCV inh: 11.0%; Shiga toxin inh: 23.4

How did COc1ccc(-c2nnc3n2N=C(c2ccccc2OC)CS3)cc1 do in these assays?
CHX counter: 6.0; Shiga toxin inh: 8.2

Results for Cc1noc(C)c1COC(=O)C1CCN(S(=O)(=O)c2c(Cl)cccc2Cl)CC1 ?
Pf growth 48h: inconclusive; HCMV inh: -19.9; Pf growth 96h: -9.3%; HCV inh: 6.7%

Results for CCOc1cc(/C=N/NC(=O)Nc2ccccc2)ccc1O ?
Pf growth 48h: 47.8%; HCMV inh: 16.1; Pf growth 96h: -29.1%; CHX counter: 37.2*; HCV inh: inconclusive; Shiga toxin inh: 71.5*

How did Clc1ccccc1Cc1noc(CN2CCN(c3cnccn3)CC2)n1 do in these assays?
Pf growth 48h: inconclusive; HCMV inh: -29.3; Pf growth 96h: inconclusive; CHX counter: 13.0*; HCV inh: 26.0%; Shiga toxin inh: 34.3

What do the screens show for `COc1cc(C2C(=O)N(C3CCCCC3)CC(=O)N2Cc2ccc(C)cc2)ccc1OC(C)C` (stereo unspecified)?
HCMV inh: -3.2

What do the screens show for `Cc1ccc(S(=O)(=O)NC(CC(N)=O)C(=O)O)cc1` (stereo unspecified)?
Pf growth 48h: 6.6%; HCMV inh: -38.7; Pf growth 96h: inconclusive; CHX counter: 1.6; HCV inh: 1.4%; Shiga toxin inh: 14.3

Results for CCn1nc(C)c(Br)c1C(=O)Sc1ccccc1Cl ?
Pf growth 48h: 17.1%; HCMV inh: -4.9; Pf growth 96h: 18.3%; CHX counter: -2.5; HCV inh: 9.7%; Shiga toxin inh: -2.6

How did O=C(CP(=O)(c1ccccc1)c1ccccc1)Nc1cccc(CP(=O)(c2ccccc2)c2ccccc2)c1 do in these assays?
Pf growth 48h: inconclusive; HCMV inh: -4.2; Pf growth 96h: 7.38µM*; CHX counter: -1.3; HCV inh: -15.5%; Shiga toxin inh: 8.8

How did Cc1sc2nc(CN3CCCCC3)nc(N3CCN(C(=O)c4ccco4)CC3)c2c1C do in these assays?
Pf growth 48h: 7.38µM*; HCMV inh: -7.0; Pf growth 96h: inconclusive; CHX counter: -4.5; HCV inh: inconclusive; Shiga toxin inh: 20.0

How did CCN1C[C@@H]2[C@@H]3C(=O)N(C)C(=O)[C@@H]3[C@](C)(C1=O)N2C(=O)c1ccc(C)cc1 do in these assays?
HCMV inh: 6.0; HCV inh: -1.8%

Results for CC(C)NCC(O)Cn1c2c(c3ccccc31)CCc1c-2cnn1-c1ccccc1 (stereo unspecified) ?
Pf growth 48h: 2.94µM*; HCMV inh: -103.5*; Pf growth 96h: inconclusive; CHX counter: -9.3; HCV inh: inconclusive; Shiga toxin inh: -27.6

Results for Cc1ccn2c(=O)c(C(=O)NC3CCCCC3C)c(O)nc2c1 (stereo unspecified) ?
Pf growth 48h: 2.33µM*; HCMV inh: -16.3; Pf growth 96h: inconclusive; HCV inh: inconclusive

How did CCOc1ccc(NC(=O)CN2C(C(=O)OC)=C(c3ccccc3)c3cc(Cl)ccc3S2(=O)=O)cc1 do in these assays?
HCMV inh: -8.5
